Active and inactive are the calls of the source.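 How the source made its calls: active means inhibition at or above 50% relative to wild type and mutant plate controls; inactive means inhibition below 50%.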

The experiment is described as follows: inhibitors of Chlamydomonas gravitaxis, primary screen, whole organism, Chlamydomonas reinhardtii, WT vs cilia-less mutant, absorbance, 96-well (AID 463189).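 Further: 0% = wild type cc124 cells in DMSO and 100% = ciliumless bld1 mutant cells.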 As to conditions: OD600 absorbance, 2 days, at 10 µM, hits give high values.
Regarding `C=CC1(C)CC(=O)C2(O)C(C)(O1)C(OC(C)=O)C(O)C1C(C)(C)CCC(O)C12C` (stereo not given), the inhibition – broadly, the drop in the measured response relative to a control, in per cent – was -1.2% (inactive). Regarding `O=c1c(O)c(-c2ccc(O)c(O)c2)oc2cc(O)cc(O)c12`, the inhibition was 2.39% (inactive). For `COc1cc(/C=C(\C#N)C(=O)c2ccc(O)c(O)c2)cc(I)c1O`, the inhibition was 7.26% (inactive). As for `CC#CCOC(=O)c1c(C)nc2sc3c(c2c1N)CCC(O)C3` (stereo not given), the inhibition was 11.7% (inactive). For `O=C1OC(=O)C2C3CCC(O3)C12` (stereo not given), the inhibition is 2.39% (inactive).

For the compound `CN(C)CC/C=C1\c2ccccc2COc2ccccc21`, the inhibition is 6.63% (inactive). Turning to `O=C(O)C1CCCNC1` (stereo not given), the inhibition was -1.36% (inactive). On to `COC(=O)C(N)Cc1ccc(Cl)cc1` (stereo not given), for which the inhibition is -0.698% (inactive).

With `C[C@@H](CN1CCC(Cc2ccccc2)CC1)[C@@H](O)c1ccc(O)cc1`, the inhibition was 10.4% (inactive). Turning to `O=C(O)[C@@H]1C[C@H](C(=O)O)N1`, the inhibition was 1.3% (inactive). The result for `CC(=O)N[C@@H](Cc1c[nH]c2ccccc12)C(=O)OCc1cc(C(F)(F)F)cc(C(F)(F)F)c1` reads -0.535% (inactive); that for `CC1(C)NC(=O)N(c2ccc([N+](=O)[O-])c(C(F)(F)F)c2)C1=O`, 0.277% (inactive). Then `Nc1nc(Nc2ccccc2)nc2c1ncn2[C@@H]1O[C@H](CO)[C@H](O)C1O` (stereo not given in full), with -1.98% (inactive). As to `Fc1ccc(C(OCCCc2cnc[nH]2)c2ccc(F)cc2)cc1`, the inhibition is -0.416% (inactive). Turning to `COc1ccccc1N1CCN(CCCCN2C(=O)c3ccccc3C2=O)CC1`, the inhibition is 1.35% (inactive). Regarding `Cc1cc(C)c(NC(=O)C[C@H](CC(=O)O)c2cccc3ccccc23)c(C(=O)N2CCC3(CCCC3)CC2)c1`, the inhibition is 13.6% (inactive).

On to `O=C(O)CC1CCCc2ccccc2C1O` (stereo not given), for which the inhibition was 4.59% (inactive). Consider `CC(C)(C(=O)O)c1ccc(C(O)CCCN2CCC(C(O)(c3ccccc3)c3ccccc3)CC2)cc1` (stereo not given), for which the inhibition was -1.29% (inactive). On to `NCCCC(=O)O`, for which the inhibition was -6.87% (inactive). Consider `CC(=O)C(C)=O`, for which the inhibition was 6.21% (inactive). For `O=c1onc2n1-c1cc(Br)ccc1OC2`, the inhibition was -0.03% (inactive). In the case of `C#CCN1C(C)=C(C(=O)OC)C(c2cccc([N+](=O)[O-])c2)C(C(=O)OCC)=C1C` (stereo not given), the inhibition is 4.14% (inactive).

As for `O=C(O)CCCC[C@@H]1CCSS1`, the inhibition is 4.4% (inactive). As to `CCC(CO)Nc1nc(NCc2ccccc2)c2ncn(C(C)C)c2n1` (stereo not given), the inhibition was -6.72% (inactive). Regarding `COc1ccccc1CNCCCCCCNCCCCCCCCNCCCCCCNCc1ccccc1OC`, the inhibition was 126% (active). For `CN1C2CCC1CC(OC(=O)c1c[nH]c3ccccc13)C2` (stereo not given), the inhibition was 11.2% (inactive). The result for `Oc1ccc(C2CNCc3sccc32)cc1O` (stereo not given) reads 10.1% (inactive); that for `N#C/C(=C\c1ccc(O)c(O)c1)C(=O)NCc1ccccc1`, -4.45% (inactive); that for `CC1=C(CC(=O)O)c2cc(F)ccc2/C1=C\c1ccc(S(C)=O)cc1` (stereo not given), 5.19% (inactive). Then `N[C@@H](Cc1ccc(O)c(O)c1)C(=O)O`, with 2.49% (inactive); and `CCC1(O)CC2CN(CCc3c([nH]c4ccccc34)[C@@](C(=O)OC)(c3cc4c(cc3OC)N(C=O)C3[C@]45CCN4CC=C[C@@](CC)([C@@H](OC(C)=O)[C@]3(O)C(=O)OC)[C@H]45)C2)C1` (stereo not given in full), with 1.07% (inactive). The result for `O=C(/C=C/c1ccc(O)c(O)c1)OCCc1ccccc1` reads 1.6% (inactive).

For the compound `Oc1cc(O)c2c(c1)O[C@H](c1ccc(O)c(O)c1)[C@@H](O)C2`, the inhibition was 2.87% (inactive). Consider `Oc1cc2c(cc1O)C(c1ccccc1)CNCC2` (stereo not given), for which the inhibition is -4.78% (inactive).

For `NC(=O)c1cccc(N)c1`, the inhibition is 3.55% (inactive).

`Nc1c2c(nc3ccccc13)CCCC2O` (stereo not given): the inhibition is 2% (inactive).

Turning to `Oc1ccc(Cn2cc[nH]c2=S)cc1`, the inhibition was 7.18% (inactive).

As for `CCCCCCCCCCCCCCCCCCNC(=O)OCC(COP(=O)([O-])OCC[n+]1ccsc1)OC` (stereo not given), the inhibition was 7% (inactive).

For `NC(Cc1cccc(-c2ccccc2CP(=O)(O)O)c1)C(=O)O` (stereo not given), the inhibition is -2% (inactive).

Consider `N.N.N.N.N.N.N.N.N.N.N.N.N.N.O.O.[Cl-].[Cl-].[Cl-].[Cl-].[Cl-].[Cl-].[Ru+4].[Ru+5].[Ru+5]`, for which the inhibition is 97.5% (active).

These data come from PubChem BioAssay.
